Data from PubChem BioAssay (Tox21).
Where “and” joins values, the source holds several entries; their conditions need not be identical. Equal values may be shown once. More than one record can exist for a structure, and the calls need not agree. Calls of active or inactive are those of the source. Unless noted, calls follow the shape of the dose curve; as a rule, active = well fitted curve in the direction sought with a large enough effect in the repeat runs; inconclusive = weak or mixed curves; inactive = no such curve, though single readings can be large; an effect the other way counts as inactive or inconclusive.

What was measured:
[1] = qHTS assay to identify small molecule antagonists of the glucocorticoid receptor (GR) signaling pathway - cell viability counter screen (AID 720693); also: nearly all actives have a fitted effect of over 55% in size; also: potency is read from the fitted curve at half-maximal effect
[2] = qHTS assay for identifying genotoxic compounds that show differential cytotoxicity against isogenic chicken DT40 cell lines with known DNA damage response pathways - wild type cell line (AID 743012); also: nearly all actives have a fitted effect of over 60% in size; also: potency is read from the fitted curve at half-maximal effect
How it was run: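 Wild-type DT40 cells (300/well) exposed to compounds for 40 hours at 37 C/5% CO2. Viability read by CellTiter-Glo luminescence after 30 min at room temperature.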

[3] = qHTS assay for identifying genotoxic compounds that show differential cytotoxicity against isogenic chicken DT40 cell lines with known DNA damage response pathways - Rev3 mutant cell line (AID 743014); also: nearly all actives have a fitted effect of over 55% in size; also: potency is read from the fitted curve at half-maximal effect
[4] = qHTS assay for identifying genotoxic compounds that show differential cytotoxicity against isogenic chicken DT40 cell lines with known DNA damage response pathways - Rad54/Ku70 mutant cell line (AID 743015); also: nearly all actives have a fitted effect of over 60% in size; also: potency is read from the fitted curve at half-maximal effect
[5] = qHTS assay to identify small molecule antagonists of the androgen receptor (AR) signaling pathway - cell viability counter screen (AID 743033; also: nearly all actives have a fitted effect of over 45% in size; also: potency is read from the fitted curve at half-maximal effect)
[6] = qHTS assay to identify small molecule antagonists of the androgen receptor (AR) signaling pathway using the MDA cell line - cell viability counter screen (AID 743041; also: nearly all actives have a fitted effect of over 45% in size; also: potency is read from the fitted curve at half-maximal effect)
How it was run: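 MDA-kb2 AR-luc human breast carcinoma cells (MMTV-luciferase, AR/GR responsive) were treated with compounds plus R1881 agonist for 16 h at 37 °C. Viability was read as CellTiter-Fluor fluorescence in the same wells as the reporter assay.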

[7] = qHTS assay to identify small molecule antagonists of the thyroid receptor (TR) signaling pathway - cell viability counter screen (AID 743064); also: nearly all actives have a fitted effect of over 50% in size; also: potency is read from the fitted curve at half-maximal effect
How it was run: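 Rat GH3 pituitary tumor cells stably expressing two TR response elements driving luciferase were plated, rested 4 h, then dosed with library compounds and T3 (1 nM final). After 23.5 h at 37 °C, CellTiter-Fluor was added for 30 min and fluorescence recorded.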

[8] = system: thyroid hormone receptor (rat, GH3 cells); test: qHTS assay to identify small molecule agonists of the thyroid receptor (TR) signaling pathway (AID 743066; calls by dose curve)
[9] = target: Estrogen receptor (Homo sapiens) (UniProt P03372); test: qHTS assay to identify small molecule antagonists of the estrogen receptor alpha (ER-alpha) signaling pathway (AID 743069; active = well fitted curve in the direction sought with a large enough effect in the signal ratio in the repeat runs, not every such curve was filed as active; inconclusive = weak or mixed curves, or effect the other way; inactive = no such curve, though single readings can be large or run the other way; the % refers to the signal ratio; also: potency is read from the fitted curve at half-maximal effect)
Estrogen receptor (Homo sapiens), sequence (P03372 whole entry, looked up): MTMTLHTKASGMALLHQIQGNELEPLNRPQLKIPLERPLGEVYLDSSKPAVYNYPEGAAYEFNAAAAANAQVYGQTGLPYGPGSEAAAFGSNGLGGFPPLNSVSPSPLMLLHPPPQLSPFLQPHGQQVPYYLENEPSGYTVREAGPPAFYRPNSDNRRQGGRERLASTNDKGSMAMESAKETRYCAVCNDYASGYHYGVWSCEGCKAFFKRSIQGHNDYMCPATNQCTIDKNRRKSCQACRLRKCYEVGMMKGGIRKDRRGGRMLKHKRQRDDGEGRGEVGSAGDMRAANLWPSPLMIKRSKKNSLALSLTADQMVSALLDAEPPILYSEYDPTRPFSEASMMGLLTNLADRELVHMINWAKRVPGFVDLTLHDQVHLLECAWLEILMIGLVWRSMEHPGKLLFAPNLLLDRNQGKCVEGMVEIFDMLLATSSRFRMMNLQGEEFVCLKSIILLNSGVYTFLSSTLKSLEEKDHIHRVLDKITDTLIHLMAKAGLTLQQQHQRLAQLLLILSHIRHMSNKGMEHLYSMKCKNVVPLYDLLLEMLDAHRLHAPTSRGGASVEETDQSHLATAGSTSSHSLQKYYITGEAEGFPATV
How it was run: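 HEK293 cells stably carrying an ER-alpha-UAS-bla beta-lactamase reporter were pre-cultured overnight in 2% charcoal-stripped FBS medium. Test compounds in DMSO were added together with 17beta-estradiol for 18 hr at 37C. Read-out was fluorescence after 2 hr with LiveBLAzer B/G FRET substrate at room temperature.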

[10] = qHTS assay to identify small molecule antagonists of the estrogen receptor alpha (ER-alpha) signaling pathway - cell viability counter screen (AID 743074; calls by dose curve; also: nearly all actives have a fitted effect of over 45% in size; also: potency is read from the fitted curve at half-maximal effect)
[11] = target: Estrogen receptor (Homo sapiens) (UniProt P03372); test: qHTS assay to identify small molecule agonists of the estrogen receptor alpha (ER-alpha) signaling pathway (AID 743075; calls by dose curve)
[12] = target: Estrogen receptor (Homo sapiens) (UniProt P03372); test: qHTS assay to identify small molecule agonists of the estrogen receptor alpha (ER-alpha) signaling pathway using the BG1 cell line (AID 743079); settings: BG1Luc4E2 cells, ERE-luciferase agonist, 22 h; activation: at 70.3 µM (top of the series); also: nearly all actives have a fitted effect of over 20% in size; also: potency is read from the fitted curve at half-maximal effect
[13] = qHTS assay to identify small molecule antagonists of the estrogen receptor alpha (ER-alpha) signaling pathway using the BG1 cell line (AID 743080; calls by dose curve;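 also: BG1 cells stimulated with 17beta-estradiol alongside compound; nearly all actives have a fitted effect of over 25% in size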); settings: BG1Luc4E2 ERE-luciferase antagonist mode, luminescence; activity change, negative = inhibition: at 70.3 µM (top of the series)
How it was run: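 Endogenous full-length ER-alpha in BG1-Luc-4E2 cells drives a stably integrated 4×ERE luciferase gene; compounds were tested against 17beta-estradiol over 21.5 h, with luminescence and multiplexed viability fluorescence recorded.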

[14] = qHTS assay to identify small molecule antagonists of the estrogen receptor alpha (ER-alpha) signaling pathway using the BG1 cell line - cell viability counter screen (AID 743081);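 also: compound given together with 17beta-estradiol as the ER stimulus; nearly all actives have a fitted effect of over 45% in size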; also: potency is read from the fitted curve at half-maximal effect
Aromatase (Homo sapiens) = Aromatase (Homo sapiens) (UniProt P11511); test: qHTS assay to identify aromatase inhibitors (AID 743083); also: nearly all actives have a fitted effect of over 55% in size; also: potency is read from the fitted curve at half-maximal effect
Aromatase (Homo sapiens), sequence (P11511 whole entry, looked up): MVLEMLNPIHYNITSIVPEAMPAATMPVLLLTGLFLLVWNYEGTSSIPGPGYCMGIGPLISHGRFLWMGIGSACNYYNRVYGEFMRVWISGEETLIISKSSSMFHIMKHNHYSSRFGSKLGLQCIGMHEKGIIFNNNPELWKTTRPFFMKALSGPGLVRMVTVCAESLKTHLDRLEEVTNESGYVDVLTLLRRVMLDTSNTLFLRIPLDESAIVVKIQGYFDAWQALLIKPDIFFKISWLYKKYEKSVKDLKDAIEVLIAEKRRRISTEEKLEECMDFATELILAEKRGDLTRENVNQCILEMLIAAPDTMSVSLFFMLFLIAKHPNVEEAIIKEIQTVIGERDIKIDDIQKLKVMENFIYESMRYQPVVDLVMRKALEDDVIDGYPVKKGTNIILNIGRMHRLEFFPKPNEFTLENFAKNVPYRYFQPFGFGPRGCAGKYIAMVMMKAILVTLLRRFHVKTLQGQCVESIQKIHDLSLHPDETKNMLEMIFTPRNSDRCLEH

[15] = qHTS assay to identify small molecule antagonists of the thyroid receptor (TR) signaling pathway (AID 743065); also: nearly all actives have a fitted effect of over 55% in size; also: potency is read from the fitted curve at half-maximal effect
How it was run: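 GH3.TRE-Luc rat pituitary cells carrying two TR response elements driving luciferase were plated for 4 h, given compound plus 1 nM T3 (final), and incubated 23.5 h at 37 C. ONE-Glo luminescence measured reporter inhibition; CellTiter-Fluor fluorescence tracked cytotoxicity.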

[16] = target: Androgen receptor (Homo sapiens) (UniProt P10275); test: qHTS assay to identify small molecule antagonists of the androgen receptor (AR) signaling pathway (AID 743035; active = well fitted inhibition curve with a large enough effect in the signal ratio in the repeat runs, not every such curve was filed as active; inconclusive = weak or mixed curves, or effect the other way; inactive = no such curve, though single readings can be large or run the other way; the % refers to the signal ratio)
Androgen receptor (Homo sapiens), sequence (P10275 whole entry, looked up): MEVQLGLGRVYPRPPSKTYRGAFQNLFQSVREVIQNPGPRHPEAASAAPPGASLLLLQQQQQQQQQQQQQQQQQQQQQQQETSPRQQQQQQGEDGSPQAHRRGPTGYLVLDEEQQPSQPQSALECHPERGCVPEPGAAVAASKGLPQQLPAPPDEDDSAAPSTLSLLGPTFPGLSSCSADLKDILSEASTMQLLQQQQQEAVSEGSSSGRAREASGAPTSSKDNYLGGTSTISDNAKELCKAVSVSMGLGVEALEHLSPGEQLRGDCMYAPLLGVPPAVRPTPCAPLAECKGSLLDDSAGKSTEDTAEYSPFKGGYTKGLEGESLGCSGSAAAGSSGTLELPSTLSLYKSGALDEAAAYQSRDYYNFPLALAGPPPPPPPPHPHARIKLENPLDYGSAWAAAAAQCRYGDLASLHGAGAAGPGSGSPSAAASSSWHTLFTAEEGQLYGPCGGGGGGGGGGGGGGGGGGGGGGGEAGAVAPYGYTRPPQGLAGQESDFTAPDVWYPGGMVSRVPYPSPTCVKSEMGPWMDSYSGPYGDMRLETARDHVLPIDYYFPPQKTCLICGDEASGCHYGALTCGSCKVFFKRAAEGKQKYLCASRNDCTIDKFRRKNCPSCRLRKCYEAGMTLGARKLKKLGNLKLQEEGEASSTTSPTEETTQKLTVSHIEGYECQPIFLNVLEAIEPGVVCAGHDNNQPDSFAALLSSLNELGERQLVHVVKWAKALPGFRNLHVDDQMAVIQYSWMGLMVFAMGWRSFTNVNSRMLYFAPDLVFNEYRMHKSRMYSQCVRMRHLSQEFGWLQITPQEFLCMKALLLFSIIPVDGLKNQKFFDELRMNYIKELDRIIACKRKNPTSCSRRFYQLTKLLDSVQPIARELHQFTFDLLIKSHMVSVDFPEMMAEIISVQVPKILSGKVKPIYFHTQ
How it was run: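 HEK293 cells stably carrying UAS-beta-lactamase reporter, 2,000/well, given compounds plus R1881 agonist and incubated 16 h at 37C. LiveBLAzer B/G FRET substrate then added for 2 h at room temperature before fluorescence reading.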

[17] = target: Androgen receptor (Homo sapiens) (UniProt P10275); test: qHTS assay to identify small molecule agonists of the androgen receptor (AR) signaling pathway (AID 743036; active = well fitted activation curve with a large enough effect in the signal ratio in the repeat runs, with a control signal flat, not every such curve was filed as active; inconclusive = weak or mixed curves, or effect the other way; inactive = no such curve, though single readings can be large or run the other way; the % refers to the signal ratio)
How it was run: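 Quantitative HTS of the Tox21 10K library in HEK293 cells bearing a stably integrated UAS-controlled beta-lactamase reporter. Compound exposure lasted 16 h at 37C. Reporter activity was detected by FRET substrate fluorescence after 2 h at room temperature.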

[18] = target: Androgen receptor (Homo sapiens) (UniProt P10275); test: qHTS assay to identify small molecule agonists of the androgen receptor (AR) signaling pathway using the MDA cell line (AID 743040; also: nearly all actives have a fitted effect of over 20% in size)
How it was run: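 MDA-kb2 breast carcinoma cells stably carrying an MMTV-driven luciferase reporter (AR- and GR-responsive) were seeded and held 5 h at 37C, 0% CO2, then exposed to compounds in DMSO for 16 h. Luminescence was read 30 min after ONE-Glo addition.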

Measured: Potency

ClC/C=C\CCl
inactive: [1] | [2] | [3] | [4] | [5] | [6] | [7] | [8] | [9] | [10] | [11] | [12] | [13] | [14] | Aromatase (Homo sapiens)

CCCCCCCCCC(=O)N(C)C
inactive: [1] | [2] | [3] | [4] | [5] | [6] | [15] | [8] | [10] | [14]

CCCCNc1c(C(=O)OCC)c(C)nc2c1cnn2CC
inactive: [1] | [5] | [6] | [8] | [9] | [10] | [11] | [12] | [13] | [14] | Aromatase (Homo sapiens)
active: [2] 21.1 µM | [3] 23.7 µM | [4] 26.6 µM

CCCCCCCC/C=C\CCCCCCCC(=O)OCCOC(=O)CCCCCCC/C=C\CCCCCCCC
active: [12] 71.2 µM
inactive: [1] | [2] | [3] | [4] | [5] | [6] | [8] | [10] | [11] | [13] | [14] | Aromatase (Homo sapiens)

COc1ccccc1OCCNCC(O)COc1cccc2[nH]c3ccccc3c12 (stereo not given)
active: [2] 26.6 µM | [3] 29.8 µM | [4] 29.8 µM | [7] 29.8 µM
inactive: [1] | [16] | [17] | [18] | [9] | [10] | [11] | Aromatase (Homo sapiens)

CCCCCCCCCCCCOC(=O)c1cc(O)c(O)c(O)c1
active: [1] 27.4 µM and 34.7 µM | [2] 609 nM and 386 nM | [3] 384 nM and 273 nM | [4] 342 nM and 217 nM | [5] 54.9 µM | [6] 54.5 µM | [15] 2.72 µM and 1.93 µM | [9] 19.4 µM [inconclusive] | [10] 49 µM | Aromatase (Homo sapiens) 30.5 µM and 27.3 µM
inactive: [8]

Cc1cccc(Br)c1
inactive: [1] | [2] | [3] | [4] | [5] | [6] | [7] | [8] | [10] | [14] | Aromatase (Homo sapiens)

S=C(SSSSSSC(=S)N1CCCCC1)N1CCCCC1
inactive: [1] | [8] | [9] | [11] | [12] | [14]
active: [2] 0.674 µM | [3] 0.425 µM | [4] 0.674 µM | [5] 0.68 µM | [6] 1.51 µM | Aromatase (Homo sapiens) 0.268 µM

CCCCCCCCCCCCCOP(=O)(O)O
inactive: [1] | [2] | [3] | [4] | [5] | [7] | [15] | [8] | [10] | [11] | [12] | [13] | [14]

C1CC(COCC2CO2)CCC1COCC1CO1 (stereo not given)
active: [2] 30.6 µM | [3] 6.86 µM | [4] 19.3 µM | [15] 61.1 µM
inactive: [1] | [5] | [6] | [8] | [10] | [11] | [12] | [13] | [14]

CSc1ccc2c(c1)N(CCC1CCCCN1C)c1ccccc1S2 (stereo not given)
inactive: [6] | [11] | [13]
inactive and 68.3 µM (active): [14]
active: [1] 54.7 µM | [2] 5.96 µM and 21.6 µM | [3] 6.68 µM and 17.2 µM | [4] 9.44 µM and 19.3 µM | [5] 23.9 µM and 21.8 µM | [9] 23.9 µM [inconclusive] | [10] 54.7 µM | Aromatase (Homo sapiens) 27.2 µM

Cc1nc(Nc2ncc(C(=O)Nc3c(C)cccc3Cl)s2)cc(N2CCN(CCO)CC2)n1
inactive: [1] | [5] | [10] | [11]
active: [2] 5.96 µM | [3] 9.44 µM | [4] 6.68 µM | [7] 18.8 µM | Aromatase (Homo sapiens) 1.33 µM

Cc1cc2c(C(C)C)c(O)c(O)c(C=O)c2c(O)c1-c1c(C)cc2c(C(C)C)c(O)c(O)c(C=O)c2c1O
active: [1] 9.52 µM | [2] 10.6 µM | [3] 13.3 µM | [4] 11.9 µM | [5] 21.3 µM | [7] 9.44 µM | [9] 9.52 µM [inconclusive] | [10] 21.3 µM | Aromatase (Homo sapiens) 21.1 µM
inactive: [11]

CCCCCCC(C)OC(=O)COc1nc(F)c(Cl)c(N)c1Cl (stereo not given)
active: [2] 43.3 µM | [3] 38.6 µM | [4] 38.6 µM
inactive: [1] | [5] | [8] | [10] | [14]

CC(C)c1cccc(C(C)C)c1N1C(=O)c2ccc(O)cc2C1=O
inactive: [6]
active: [1] 43.6 µM | [2] 8.63 µM | [3] 7.7 µM | [4] 8.63 µM | [5] 38.9 µM | [15] 4.86 µM | Aromatase (Homo sapiens) 54.5 µM

COc1cccc(CCc2ccccc2OCC(CN(C)C)OC(=O)CCC(=O)O)c1 (stereo not given)
active: [2] 8.41 µM | [3] 10.6 µM | [4] 11.9 µM | [15] 13.3 µM
inactive: [1] | [5] | [6] | [9] | [10] | [11] | [12] | [13] | [14] | Aromatase (Homo sapiens)
